Screening data deposited in PubChem BioAssay by National Center for Advancing Translational Sciences (NCATS).
POLI inh – qHTS for Inhibitors of Polymerase Iota; Pol iota fluorescent replication assay, 10 min; AID 588590, 2011; Potency, µM (top dose mostly 115 µM), actives largely listed as inhibitors; DNA polymerase iota (Homo sapiens), Q9UNA4; hit rate 1% among 390,000
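Pol iota at 10 nM preincubated 15 min with compounds at room temperature; reaction started with fluorescent substrate, 50 nM final. Fluorescence read kinetically at 0 and 10 min; buffer-only wells as negative control.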
WRN helicase inh – qHTS for Inhibitors of WRN Helicase; Bifunctional 3'-5' exonuclease/ATP-dependent helicase WRN (Homo sapiens), Q14191; WRN helicase unwinding, fluorescent forked duplex, kinetic; Potency, µM (doses to about 114 µM), actives largely listed as inhibitors; hit rate 0.46% among 360,000; note: nearly all actives have a fitted effect of over 55% in size
Target sequence (Q14191 whole entry, looked up): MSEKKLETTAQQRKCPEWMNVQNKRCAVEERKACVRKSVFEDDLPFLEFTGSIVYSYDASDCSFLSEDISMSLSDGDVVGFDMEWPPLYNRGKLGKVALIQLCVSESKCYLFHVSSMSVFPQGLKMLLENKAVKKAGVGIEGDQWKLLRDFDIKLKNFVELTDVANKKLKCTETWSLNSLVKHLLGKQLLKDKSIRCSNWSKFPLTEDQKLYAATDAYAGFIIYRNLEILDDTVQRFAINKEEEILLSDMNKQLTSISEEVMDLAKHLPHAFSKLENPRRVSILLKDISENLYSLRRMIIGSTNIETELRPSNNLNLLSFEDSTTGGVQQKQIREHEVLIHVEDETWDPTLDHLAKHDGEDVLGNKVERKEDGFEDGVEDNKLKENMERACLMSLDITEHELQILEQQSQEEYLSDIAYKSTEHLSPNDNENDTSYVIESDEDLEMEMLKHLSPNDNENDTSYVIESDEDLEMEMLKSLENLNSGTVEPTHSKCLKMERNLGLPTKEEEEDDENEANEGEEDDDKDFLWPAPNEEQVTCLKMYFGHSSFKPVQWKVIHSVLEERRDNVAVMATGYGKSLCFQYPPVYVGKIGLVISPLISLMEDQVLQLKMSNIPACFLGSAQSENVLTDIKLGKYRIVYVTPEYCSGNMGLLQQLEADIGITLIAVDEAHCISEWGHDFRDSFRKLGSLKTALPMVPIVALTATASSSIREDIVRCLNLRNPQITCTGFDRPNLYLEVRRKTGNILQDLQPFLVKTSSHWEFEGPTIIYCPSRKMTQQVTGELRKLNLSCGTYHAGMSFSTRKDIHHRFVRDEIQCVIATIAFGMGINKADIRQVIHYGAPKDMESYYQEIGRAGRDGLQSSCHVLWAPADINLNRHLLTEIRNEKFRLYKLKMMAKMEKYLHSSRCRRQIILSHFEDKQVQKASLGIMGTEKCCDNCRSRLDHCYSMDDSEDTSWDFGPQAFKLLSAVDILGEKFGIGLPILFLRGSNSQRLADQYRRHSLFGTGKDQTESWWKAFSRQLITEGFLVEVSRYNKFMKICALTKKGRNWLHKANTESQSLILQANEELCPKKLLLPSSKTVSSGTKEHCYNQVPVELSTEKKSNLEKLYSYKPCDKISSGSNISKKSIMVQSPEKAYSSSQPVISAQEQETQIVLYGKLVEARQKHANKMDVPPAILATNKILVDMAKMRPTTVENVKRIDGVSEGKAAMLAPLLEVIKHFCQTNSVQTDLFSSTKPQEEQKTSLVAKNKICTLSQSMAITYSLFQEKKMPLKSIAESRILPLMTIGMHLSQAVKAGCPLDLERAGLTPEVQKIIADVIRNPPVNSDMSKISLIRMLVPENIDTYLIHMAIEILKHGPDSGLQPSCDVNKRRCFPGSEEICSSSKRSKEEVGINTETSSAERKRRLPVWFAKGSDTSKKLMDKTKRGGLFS
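Enzyme (20 nM final) and test compound sit together 15 min at room temperature before substrate addition. Substrate is a single-forked duplex oligonucleotide (100 nM) labelled with fluorophore and quencher, with 2 mM ATP; helicase unwinding raises red fluorescence, read kinetically.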
Pol eta inh-1 – qHTS for Inhibitors of Polymerase Eta; DNA polymerase eta (Homo sapiens), Q9Y253; recombinant Pol eta, fluorescent DNA replication assay; Potency, µM (highest dose often 114 µM), usual class: inhibitors; hit rate 1.2% among 390,000; AID 588591, 2011
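Pol eta (10 nM) was preincubated with compounds for 15 min at room temperature, after which fluorescent replication substrate (50 nM final) was added to start the reaction. Fluorescence was read kinetically at 0 and 10 min.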
Pol beta inh – qHTS Assay for Inhibitors of DNA Polymerase Beta; P06746; Pol beta primer extension/strand displacement, fluorescence kinetic; Potency, µM (top dose mostly 114 µM), hits mostly inhibitors; hit rate 1.3% among 340,000; AID 485314, 2010
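Curves were derived by four-parameter Hill fits of normalized qHTS data. The kinetic fluorescent primer-extension read was taken at 0 and 10 min after 50 nM substrate, following a 15 min room-temperature preincubation of 10 nM enzyme with compounds.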
FEN1 inh-1 – qHTS Assay for the Inhibitors of Human Flap endonuclease 1 (FEN1). P39748. Recombinant FEN1 flap cleavage, fluorescence, 15 min. Potency, µM (titrated, usually from 114 µM), usual class: inhibitors. hit rate 0.35% among 390,000; note: nearly all actives have a fitted effect of over 65% in size
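Steps: FEN1 (10 nM) dispensed; compound added by pin tool; 15 min at room temperature; substrate added to 50 nM final; reads at 0 min and 15 min; data normalized and fitted (four-parameter Hill).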
Pol kappa inh-1 – qHTS for Inhibitors of Polymerase Kappa | DNA polymerase kappa (Homo sapiens), Q9UBT6 | purified Pol kappa, fluorescent DNA synthesis assay, 10 min | Potency, µM (titrated, usually from 107 µM), most hits filed as inhibitors | hit rate 0.53% among 400,000 | AID 588579, 2011
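Inhibition of 10 nM Pol kappa is measured by a fluorescent read-out at 0 and 10 min following addition of 50 nM substrate (final), with a 15-min room-temperature compound preincubation.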
TbPGK inh – qHTS for inhibitors of Phosphogylcerate Kinase: Hit Validation Screen. hit rate 79% among 500. TbPGK coupled GAPDH assay, Kinase-Glo luminescence. shares compounds with Pol kappa inh-1. Potency, µM (doses to about 57.5 µM), usual class: inhibitors; note: nearly all actives have a fitted effect of over 65% in size
POLI cherry-pick – qHTS for Inhibitors of Polymerase Iota: Confirmatory Assay for Cherry-picked Compounds | shares compounds with Pol kappa inh-1 | Pol iota primer extension, TAMRA/BHQ fluorescence | Potency, µM, most hits filed as inhibitors | hit rate 77% among 1,500 | AID 720496, 2013
GALK inh confirm – Confirmation Assay for Inhibitors of Human Galactokinase (GALK). shares compounds with Pol eta inh-1. purified GALK, Kinase-Glo ATP depletion luminescence. Potency, µM (doses to about 115 µM), most hits filed as inhibitors. hit rate 70% among 150. AID 2015, 2009
Redox cycling – Confirmatory Assay for Inhibitors of Human Galactokinase (GALK): Phenol-HRP redox assay counterscreen; shares compounds with Pol eta inh-1; Phenol red-HRP H2O2 redox cycling, absorbance 600 nm; Potency, µM (highest dose often 115 µM), most hits filed as inhibitors; hit rate 40% among 150; AID 2035, 2009
HEK293 viability – Secondary Assay for Inhibitors of Human Galactokinase (GALK): HEK-293 Cell Viability Assay; Potency, µM (top dose mostly 46.1 µM), actives largely listed as inhibitors; AID 2547, 2010; HEK-293 viability, ATP luminescence (CellTiter-Glo), 24/48 h; shares compounds with Pol eta inh-1; hit rate 10% among 170
Pol kappa inh-2 – qHTS for Inhibitors of Polymerase Kappa: Confirmatory Assay for Cherry-picked Compounds. shares compounds with Pol eta inh-1. purified Pol-kappa, fluorescent strand-displacement substrate. Potency, µM, most hits filed as inhibitors. hit rate 76% among 920
Pol eta inh-2 – qHTS for Inhibitors of Polymerase Eta: Confirmatory Assay for Cherry-picked Compounds. shares compounds with Pol eta inh-1. Pol eta primer extension, TAMRA/BHQ fluorescence, 10 min. Potency, µM, actives largely listed as inhibitors. hit rate 64% among 2,600
FEN1 inh-2 – qHTS Assay for the Inhibitors of FEN1: Confirmatory Assay for Cherry-picked Compounds; shares compounds with FEN1 inh-1; FEN1 flap cleavage, TAMRA/BHQ2 fluorogenic DNA substrate; Potency, µM, hits mostly inhibitors; hit rate 79% among 880; note: nearly all actives have a fitted effect of over 60% in size
Numbers stand for hits; . = inactive; ? = inconclusive; / = no result given; [ ] = dose if it differs, or a comment. Most compounds without a hit are left out; they make up all but 2.4% or so of the library. Calls come from the whole dose curve; as a rule, active = well fitted curve in the direction sought with a large enough effect; inconclusive = small, poorly fitted or top-dose-only effect, or another doubt; inactive = no such curve, though single readings can be large; an effect the other way counts as inactive or inconclusive.

SMILES	POLI inh	WRN helicase inh	Pol eta inh-1	Pol beta inh	FEN1 inh-1	Pol kappa inh-1	POLI cherry-pick	Pol eta inh-2	FEN1 inh-2	others
COCCN1C(=S)N[C@@H](c2ccccc2)C(C(=O)OC)=C1C	/	/	/	.	/	/	/	/	/
CC1Cc2ccccc2N1S(=O)(=O)c1nnc(NC(=O)c2ccccc2Br)s1 (configuration not stated)	.	/	?	.	.	.	/	?	/
COc1cc(C2CC(=O)c3c([nH]c(C(=O)OC4CCCC4)c3C)C2)cc(OC)c1OC (configuration not stated)	.	/	.	.	.	.	/	/	/
Cn1cc(S(=O)(=O)c2ccccc2)c(=O)c2cc(F)c(N3CCN(c4ccc(F)cc4)CC3)cc21	.	/	.	.	.	.	/	/	/
Cc1cc(C)n2nc(C(=O)N/N=C/c3c4ccccc4cc4ccccc34)nc2n1	.	?	?	?	44.7µM	.	67	?	?
NC(=O)C1CCN(C2=C(Cl)C(=O)c3ccccc3C2=O)CC1	2.8µM	.	6.3µM	?	?	.	42	21	/	GALK inh confirm=19µM;Redox cycling=24µM;HEK293 viability=?
O=C(Nc1cc([N+](=O)[O-])ccc1O)c1cccc([N+](=O)[O-])c1	.	.	.	.	.	.	/	/	/
NS(=O)(=O)c1ccc(N/N=C/c2ccc(O)c(O)c2O)c([N+](=O)[O-])c1	2.82µM	?	2.51µM	1.26µM	10µM	10µM	16.8	15.1	15.1
CCCN1CNc2c(c(=O)[nH]c(=S)n2CCc2ccc(C)cc2)C1	.	/	/	/	.	.	/	/	/
COc1cc(C2c3c([nH]c(=O)[nH]c3=O)Nc3ccc4ccccc4c32)cc(OC)c1OC (configuration not stated)	17.8µM	20µM	79.4µM	.	28.2µM	25.1µM	42.3	60.1	30.1
Cc1ccc(/C=C/c2nc3sc(C(=O)O)c(C)c3c(=O)[nH]2)cc1[N+](=O)[O-]	.	?	40µM	?	.	.	30	?	76
CCOc1ccc(NC(=O)N2CCC(N3CCCCC3)CC2)cc1	.	/	.	.	.	.	/	/	/
CCOc1cccc(CNCCO)c1OCc1ccc(Cl)cc1Cl	.	.	.	.	.	.	/	/	/
COc1ccc2c([N+](=O)[O-])c(Cl)[nH]c2c1	11µM	.[11.6 µM]	20µM	.	18µM	50µM	38	27	34
CN(C)c1ccc(N=Nc2ccc(C(=O)O)cc2)cc1	11µM	?	3.5µM	10µM	?	32µM	21	4.3	38
O=C(O)CSc1cc(NS(=O)(=O)c2cccc([N+](=O)[O-])c2)c2ccccc2c1O	3.16µM	39.8µM	22.4µM	79.4µM	3.16µM	?	26.7	26.9	75.7	GALK inh confirm=33.5µM;Redox cycling=21.1µM;HEK293 viability=.
COC(=O)c1cc(O)cc(OC)c1Oc1cc(C)cc(O)c1C(=O)O	12.6µM	20µM	3.55µM	3.16µM	50.1µM	11.2µM	13.4	12	75.7	TbPGK inh=1.03µM
Cc1c(Cl)cccc1NS(=O)(=O)c1ccc2c(c1)C1C=CCC1C(c1ccc(C(=O)O)cc1)N2 (configuration not stated)	?	32µM	2µM	22µM	25µM	2.8µM	38	6.7	60
N=C1/C(=C/c2ccc(-c3cccc(C(=O)O)c3)o2)C(=O)N=C2SC=C(c3ccccc3)N12	3.98µM	35.5µM	3.16µM	28.2µM	?	7.08µM	18.9	7.57	23.9	TbPGK inh=36.6µM
CC(C)(C)C1CCc2c(sc(NC(=O)CCC(=O)O)c2C(=O)Nc2ccccc2C(F)(F)F)C1 (configuration not stated)	?	/	?	?	?	.	?	/	/
O=C1C=C(c2ccc(C(=O)O)cc2)C[C@@H](c2ccc3c(c2)OCO3)C1	?	.[11.6 µM]	?	/	.	.	/	?	/
COc1ccc2c(c1)cc(C(=O)N/N=C/c1c(O)c(C(=O)O)cc3ccccc13)n2C	?	.[11.6 µM]	40µM	32µM	?	.	/	85	85	Pol kappa inh-2=75
Cc1ccc(N2C(=O)c3ccccc3C2C(=O)c2ccc(O)cc2O)cc1 (configuration not stated)	11.2µM	?	79.4µM	35.5µM	39.8µM	11.2µM	18.9	30.1	33.8
C=C1c2cccc(O)c2C(O)=C2C(=O)[C@]3(O)C(O)=C(C(N)=O)C(=O)[C@@H](N(C)C)[C@@H]3[C@@H](O)[C@H]12	2.8µM	?	32µM	11µM	?	6.3µM	7.5	13	34	Pol kappa inh-2=3.8
CCCS(=O)(=O)NC(=O)C1(C)CCCN(C(=O)c2cc(F)cc(F)c2)C1 (configuration not stated)	/	.	/	/	/	/	/	/	/
COc1cc(/C=N/n2c(-c3n[nH]c4c3CCC4)n[nH]c2=S)cc(OC)c1O	.	.	.	.	.	.	/	/	/
